Screens deposited in PubChem BioAssay by Broad Institute.
aSyn UTR act: Activators working through SNCA 5'UTR binding (MLPCN) | activity score, % (tested at 7.5 µM), hits read low | hit rate 7.1% among 300,000 | AID 1814 | alpha-synuclein 5'UTR reporter, activators screen; in the data active means activity score below about -60%
The depositor's hits bear a star. These entries were drawn from the full list.

For Nc1cnnc(N/N=C\c2ccccc2)c1Cl the results were aSyn UTR act -92*.
For Cc1ccc2nc(-c3ccc4c(c3)NC(=O)CO4)cn2c1 the results were aSyn UTR act -80*.
`CC(=O)c1cccc(NC(=S)NC(=O)c2cccc(Cl)c2)c1` gave aSyn UTR act -160*.
Screening COc1ccc(-n2ncc3c(N4CCC(C(N)=O)CC4)ncnc32)cc1 returned aSyn UTR act -124*.
Screening CC1CC(C)CN(c2ncnc3c2cnn3-c2ccc(Cl)cc2)C1 (stereo not drawn) returned aSyn UTR act -99*.
Screening COc1ccc(-c2ccc(/C=C3/C(=N)N4C=CSC4=NC3=O)o2)c([N+](=O)[O-])c1 returned aSyn UTR act -116*.
For O=C(O)c1ccc(-c2nc(-c3ccc(Cl)cc3)cs2)cc1 the results were aSyn UTR act -173*.
Screening O=[N+]([O-])c1ccc(C2=NN(c3ccccc3)C(c3ccco3)C2)cc1 (stereo not drawn) returned aSyn UTR act -75*.
For Cc1cccc(NS(=O)(=O)c2ccc(-c3cnc(C4CC4)o3)cc2)c1C the results were aSyn UTR act 100.
`COc1ccc2oc(=O)c(C(=O)NC3CCCCCC3)cc2c1` gave aSyn UTR act -174*.
CC(C)(C)SCCNC(=O)/C=C/c1ccccc1 was read as aSyn UTR act -113*.
For S=C(Nc1ccccn1)Nc1ccccc1Cl the results were aSyn UTR act -83*.
Screening CCC(=O)Nc1ccc(NC(=S)NC(=O)/C=C/c2ccccc2)cc1 returned aSyn UTR act -62*.
`O=C(Nc1ccc(F)cc1)Nc1ccc2ccccc2n1` gave aSyn UTR act -106*.
COc1ccc(-c2coc3cc(OC4OC(CO)C(O)C(O)C4O)ccc3c2=O)cc1 (stereo not drawn) was read as aSyn UTR act -124*.
Screening CCC(C)(C)n1nnnc1C(c1ccc2ncccc2c1)N1CCN(c2nc3ccccc3s2)CC1 (stereo not drawn) returned aSyn UTR act 54.
For O=c1c(Cl)c(Nc2cccc(Cl)c2)cnn1-c1nc2ccccc2s1 the results were aSyn UTR act -78*.
For CCCCc1ccc(NC(=O)Nc2cnccn2)cc1 the results were aSyn UTR act -98*.
Screening c1ccc(-c2cn3nc(-c4ccccc4)sc3n2)cc1 returned aSyn UTR act 101.
For O=[N+]([O-])c1cc(C(F)(F)F)ccc1Sc1ccc2ccccc2n1 the results were aSyn UTR act -75*.
For O=C(/C=C/NNC(=O)c1ccc(Cl)cc1)c1ccccc1 the results were aSyn UTR act -77*.
COc1ccc2c(=O)c(C(=O)NCCc3ccccc3)c[nH]c2c1 was read as aSyn UTR act -169*.
COc1cccc(NC(=O)C(C)SCc2ccccc2)c1 (stereo not drawn) was read as aSyn UTR act -63*.
`CC(NC(=O)c1cc(COc2ccccc2)on1)c1nccs1` (stereo not drawn) gave aSyn UTR act -169*.
For Cc1cccc(N2CCN(C(=S)Nc3ccc4nc(N5CCN(C)CC5)cc(C)c4c3)CC2)c1C the results were aSyn UTR act 95.
CCCN1CCC(=NNc2ccc(S(=O)(=O)N3CCOCC3)cc2[N+](=O)[O-])CC1 was read as aSyn UTR act 64.
For COCCSc1nnc(NC(=O)C(C)(C)C)s1 the results were aSyn UTR act -90*.
For Nc1nc(CSCc2ccccc2)nc(N2CCOCC2)n1 the results were aSyn UTR act -67*.
For O=C(NC1CCCCCC1)c1ccc2c(=O)n3c(nc2c1)CCCCC3 the results were aSyn UTR act -72*.
For COc1ccc(C2=NOC(C(=O)NCc3ccc(F)cc3)C2)cc1OC (stereo not drawn) the results were aSyn UTR act 82.
`CC(CC(=O)Nc1nc2ccccc2[nH]1)c1ccccc1` (stereo not drawn) gave aSyn UTR act -189*.
`COCCNC(=O)c1ccc2c(c1)ncn2-c1cccc(C)c1` gave aSyn UTR act -75*.
For Cc1ccc(-c2nc(N/N=C/c3ccncc3)c3ccccc3n2)cc1 the results were aSyn UTR act -120*.
N#Cc1ccc(-c2cccnc2)nc1SCC(=O)c1ccccc1 was read as aSyn UTR act -116*.
`CCCC(=O)Nc1ccc(NC(=O)c2cccc(OC)c2)nc1` gave aSyn UTR act -160*.
Screening CC(=O)c1cccc(OCc2cc(C(=O)N(C)Cc3ccc(C)o3)no2)c1 returned aSyn UTR act -68*.
Screening CCc1sc(C(=O)Nc2ncccc2C)cc1C returned aSyn UTR act -67*.
Cn1cnc2cc(NC(=O)COc3ccccc3)ccc21 was read as aSyn UTR act -117*.
Cc1nc(C)c(-c2csc(Nc3ccc(F)cc3)n2)s1 was read as aSyn UTR act -152*.
For Cn1c(SCC(=O)Nc2ccccc2F)nnc1-c1cccs1 the results were aSyn UTR act -78*.
Screening O=C(CCNc1ccccc1)c1ccc2c(c1)OCO2 returned aSyn UTR act -193*.
Cc1cccc(NC(=O)c2cc(-c3c(C)cc(C)cc3O)n[nH]2)c1 was read as aSyn UTR act -123*.
`Cc1ccc2nc3c(cc(C(N)=S)c(=N)n3CCCOC(C)C)c(=O)n2c1` gave aSyn UTR act -64*.
`Cc1ccc(-c2noc(COc3ccccc3C)n2)cc1` gave aSyn UTR act -86*.
O=C(NC1CCCC1)c1cc(-c2ccc(Cl)cc2Cl)on1 was read as aSyn UTR act -122*.
CSC1=NC(C)(C)CC2(C)Nc3ccccc3N12 (stereo not drawn) was read as aSyn UTR act -88*.
Screening NC(=O)COc1ccc2oc(-c3ccccc3)cc(=O)c2c1 returned aSyn UTR act -166*.
Screening N#Cc1ccccc1/C=N/Nc1nc(-c2ccccc2)c2cc(Cl)ccc2n1 returned aSyn UTR act -95*.
Screening CSC1=NC(C(Cl)(Cl)Cl)N=C(c2ccc(C)cc2)N1 (stereo not drawn) returned aSyn UTR act 118.
`C/C(N)=C(/C#N)C(=O)CSc1nnc(Nc2ccccc2)s1` gave aSyn UTR act -125*.
`Cc1ccc(N2CS(=O)(=O)/C(=C/N(C)C)C2=O)cc1` gave aSyn UTR act -108*.
C/C(=N\Nc1ccccn1)c1ccc(C(C)C)cc1 was read as aSyn UTR act -132*.
Screening C#CCOCCOCCOCCNc1nc(N2CCN(C(=O)CCCCCCCCCCNC(=O)[C@H](CCCCN)n3cc(CCCC(=O)O)nn3)CC2)nc(N2CCN(C(=O)CCCCCCCCCCNC(=O)[C@H](CCCCN)n3cc(CCCC(=O)O)nn3)CC2)n1 returned aSyn UTR act -112*.
`C/C(=N\Nc1nc(C(C)(C)C)cs1)c1ccccc1` gave aSyn UTR act -160*.
Screening CN(C)c1oc(/C=C/c2ccccc2)nc1C#N returned aSyn UTR act -262*.
`CC(=O)N/N=C\c1ccccc1OC/C=C/c1ccccc1` gave aSyn UTR act -128*.
`CCCSc1nnc(NC(=O)Nc2ccccc2OC)s1` gave aSyn UTR act -144*.
`COc1cccc(NC(=O)c2cccs2)c1` gave aSyn UTR act -155*.
`Cn1c2ccccc2c(=O)c2ccc(-c3ccc4c(c3)OCO4)cc21` gave aSyn UTR act -145*.
Screening C=CCNC(=O)c1ccc(-c2cccc([N+](=O)[O-])c2)o1 returned aSyn UTR act -115*.
`O=C(Nc1cccc(F)c1)c1ccc(CSc2ccccc2)o1` gave aSyn UTR act -121*.
For Cc1cccc(NC(=O)Nc2ccc([N+](=O)[O-])cc2)n1 the results were aSyn UTR act -97*.
Screening O=c1[nH]c2ccccc2nc1/C=C/c1ccc(O)cc1 returned aSyn UTR act -214*.
